IL-1B inflam inh = qHTS for Inhibitors of Inflammasome Signaling: IL-1-beta AlphaLISA Primary Screen; THP-1 LPS/ATP IL-1B secretion, AlphaLISA, 16 h; active compounds read low; activity change, % at 57.5 µM; hit rate 4.7% among 360,000; AID 743279, 2014; in the data active = activity change below about -50%; inconclusive = mostly about -30% to -49%
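THP-1 cells pretreated 1 hr with compounds (up to 57.5 uM final), then stimulated with LPS (250 ng/mL final) plus ATP (1.25 mM final); secreted IL-1B measured by AlphaLISA after 16 hr, decreased signal indicating inhibition.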
RORg inh = qHTS for inhibitors of ROR gamma transcriptional activity | Nuclear receptor ROR-gamma (Mus musculus), P51450 | Potency, µM (highest dose often 53.6 µM), actives largely listed as inhibitors | hit rate 5.4% among 310,000 | Drosophila S2 Gal4-RORgamma UAS-luciferase reporter, 20 h; note: nearly all actives have a fitted effect of over 60% in size
Target sequence (P51450 whole entry, looked up, the tested form may be a part): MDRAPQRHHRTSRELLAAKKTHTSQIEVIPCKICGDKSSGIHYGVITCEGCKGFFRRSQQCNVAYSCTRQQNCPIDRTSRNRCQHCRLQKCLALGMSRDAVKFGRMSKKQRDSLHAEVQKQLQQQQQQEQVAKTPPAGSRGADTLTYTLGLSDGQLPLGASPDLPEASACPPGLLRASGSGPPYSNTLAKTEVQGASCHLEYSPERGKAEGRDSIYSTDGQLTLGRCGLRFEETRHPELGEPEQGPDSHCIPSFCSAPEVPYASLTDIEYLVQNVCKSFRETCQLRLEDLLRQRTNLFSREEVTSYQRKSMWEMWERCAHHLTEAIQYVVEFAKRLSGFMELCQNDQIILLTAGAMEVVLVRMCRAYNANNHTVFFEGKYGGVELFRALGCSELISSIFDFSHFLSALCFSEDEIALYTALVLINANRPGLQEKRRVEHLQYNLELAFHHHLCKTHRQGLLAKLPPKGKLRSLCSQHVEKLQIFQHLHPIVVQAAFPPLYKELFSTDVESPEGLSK
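Luciferase reporter read in Schneider cells carrying Gal4-RORγ (mouse) and UAS-Photinus luciferase; cells given compound 1 h before 700 uM copper sulfate induction, then incubated 20 h at ambient temperature.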
VP16 counter = VP16 counterscreen qHTS for inhibitors of ROR gamma transcriptional activity. hit rate 3.5% among 310,000. Potency, µM (highest dose often 53.6 µM), most hits filed as inhibitors. Drosophila S2 Gal4-VP16 UAS-luciferase, luminescence, 20 h. AID 2546, 2010;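 note: Gal4-VP16 expression switched on by copper sulfate through the metallothionein promoter; nearly all actives have a fitted effect of over 50% in size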
SW480 rereplic = A quantitative high throughput screen for small molecules that induce DNA re-replication in SW480 colon adenocarcinoma cells. SW480 DNA re-replication, Hoechst DNA content imaging, 48 h. Potency, µM (titrated, usually from 46.1 µM), most hits filed as activators. hit rate 1.8% among 340,000. AID 624297, 2012; note: nearly all actives have a fitted effect of over 55% in size
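Treated cells incubate 48 hr (37 C, 5% CO2), are stained 40 min with Hoechst, and nuclear fluorescence is enumerated; a rise in nuclei with high DNA signal marks re-replication.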
MCF10A rereplic = A quantitative high throughput screen for small molecules that induce DNA re-replication in MCF 10a normal breast cells. MCF 10A DNA re-replication, Hoechst nuclear intensity, 48 h. Potency, µM (highest dose often 46.1 µM), actives largely listed as activators. hit rate 2.9% among 350,000. AID 624296, 2012; note: nearly all actives have a fitted effect of over 50% in size
Of the large screens only hits and unclear results are named; the others gave an inactive call. Hits are enriched below; roughly 11% of the tested compounds scored in any of these assays. Unless noted, calls come from the whole dose curve; as a rule, active = well fitted curve in the direction sought with a large enough effect; inconclusive = small, poorly fitted or top-dose-only effect, or another doubt; inactive = no such curve, though single readings can be large; an effect the other way counts as inactive or inconclusive.

CCOC(=O)C1(CCOc2ccccc2)CCN(Cc2ccncc2)CC1	none
CCc1ccc(N2CCN(S(=O)(=O)CC34CCC(CC3=O)C4(C)C)CC2)cc1 (stereo unspecified)	IL-1B inflam inh -67, RORg inh inconclusive, SW480 rereplic inconclusive, MCF10A rereplic inconclusive
CC(C)N(Cc1ccccc1)C(=O)COC(=O)c1cc[n+]([O-])cc1	none (no result: RORg inh, VP16 counter)
Cc1ccc(S(=O)(=O)N/N=C/c2ccc(O)c(O)c2)cc1[N+](=O)[O-]	SW480 rereplic 21µM
CC1Cc2cc(S(=O)(=O)N3CCC(C(=O)N4CCN(c5ccccc5F)CC4)CC3)ccc2N1C(=O)C1CC1 (stereo unspecified)	IL-1B inflam inh -51.5
Cc1nc(Nc2ccccc2)sc1C(=O)Nc1ccccc1	IL-1B inflam inh -65, RORg inh inconclusive
CC(OC(=O)C1=COCCO1)C(=O)Nc1ccc(Oc2ccccc2)cc1 (stereo unspecified)	RORg inh inconclusive
CCCCNC(=S)NC(=O)c1ccccc1Br	RORg inh 7.94µM, VP16 counter 11.2µM
COc1ccc2c(c1)O[C@@H](c1cccc(C(F)(F)F)c1)[C@H](OC(=O)NCCOc1ccccc1)C2=O	none (no result: IL-1B inflam inh, SW480 rereplic, MCF10A rereplic)
COc1ccccc1Nc1nc(C)c(C(=O)Nc2ccccc2)s1	IL-1B inflam inh -53
CC(C)CCN(C)C1CCN(S(=O)(=O)c2cccc(C(F)(F)F)c2)CC1	IL-1B inflam inh -53, SW480 rereplic inconclusive
O=C(CCNC(=O)c1ccc([N+](=O)[O-])cc1)Nc1ccccc1N1CCCCC1	none (no result: RORg inh, VP16 counter)
COCCCNC(=O)c1c(N)n(/N=C/c2ccccn2)c2nc3ccccc3nc12	IL-1B inflam inh inconclusive, SW480 rereplic inconclusive, MCF10A rereplic inconclusive
Cc1cc2cc(CNC(=O)Nc3ccccc3)ccc2n1C	RORg inh inconclusive
COC(=O)C1=C(C(=O)OC)[C@]2([C@H]3CCCCN[C@@H](Cc4ccccc4)C(=O)N3Cc3ccccc3)C=C[C@H]1O2	none (no result: RORg inh, VP16 counter)
CN(C)C(=O)c1ccc(-c2ccc3ncnc(NCc4cccs4)c3c2)cc1	none (no result: IL-1B inflam inh, SW480 rereplic, MCF10A rereplic)
COCCN(Cc1ccc(F)cc1)C(=O)c1cc2ccccc2oc1=O	none
COc1ccc(Cn2c(=N)c(C(=O)NC3CCCCC3)cc3c(=O)n4ccccc4nc32)cc1	SW480 rereplic 4.6µM, MCF10A rereplic 4.1µM
COc1ccc(C2CC(=O)N3C(=C2C#N)SCC3(O)c2ccccc2)cc1 (stereo unspecified)	IL-1B inflam inh -50.8, RORg inh inconclusive
COC(=O)C(C)NS(=O)(=O)c1ccc(NC(C)=O)cc1 (stereo unspecified)	none
COc1cccc(-c2oc3c(c2-c2ccc(Br)nc2)C(O)CCC3)c1 (stereo unspecified)	none (no result: RORg inh, VP16 counter, SW480 rereplic, MCF10A rereplic)
CCCn1nnnc1NC(=O)c1ccc(C)cc1Cl	RORg inh 3.55µM, VP16 counter 6.31µM
Nc1ccc(C(=O)N/N=C/c2cn(Cc3ccc(F)cc3)c3ccccc23)cc1	IL-1B inflam inh inconclusive, VP16 counter inconclusive
Cc1ccc2cc(CN(CC(C)C)S(=O)(=O)c3cccc4nonc34)c(=O)[nH]c2c1	none
COc1ccc(CNC(=O)c2ccc(N(C)S(=O)(=O)c3ccc(C)cc3)cc2)cc1	none
COc1ccc(C(=O)c2ccc(N(C)C)cc2)c(OC)c1	SW480 rereplic 4.47µM, MCF10A rereplic 2.24µM
COc1cccc2nc(-c3cccs3)nc(NN3C(=O)C=C(C)C3=O)c12	RORg inh 6.3µM, VP16 counter 5µM (no result: IL-1B inflam inh, SW480 rereplic, MCF10A rereplic)
CC1CCc2[nH]c3ccc(C(=O)N(C)CC(=O)Nc4ccccc4Cl)cc3c2C1 (stereo unspecified)	none (no result: RORg inh, VP16 counter)
CCCCNC(=O)C1C(c2ccc(OC)cc2)=Nc2ccccc2N1C(=O)c1cccnc1 (stereo unspecified)	none (no result: RORg inh, VP16 counter, SW480 rereplic, MCF10A rereplic)
CC(C)CNC(=O)c1ccc(-c2ccc(F)c(F)c2)c2ccoc12	IL-1B inflam inh -66 (no result: RORg inh, VP16 counter, SW480 rereplic, MCF10A rereplic)
Cc1ccc(C)c(-n2[nH]c3c4c(ccc3c2=O)C(=O)c2ccccc2C4=O)c1	RORg inh 6.3µM, MCF10A rereplic 18µM
CCN(CC)S(=O)(=O)c1cc(NC(=O)C(C)Nc2ccccc2N2CCOCC2)ccc1C (stereo unspecified)	IL-1B inflam inh -60.2, MCF10A rereplic inconclusive
CCC(=O)c1ccc(OCC(O)CNC(C)c2ccccc2)cc1 (stereo unspecified)	none
c1ccc(Nc2nc(-c3ccncc3)nc3ccccc23)cc1	none
C=CCn1nc([N+](=O)[O-])nc1Sc1cccc2cccnc12	IL-1B inflam inh -98.8, RORg inh 8.91µM, VP16 counter inconclusive, SW480 rereplic 3.26µM, MCF10A rereplic inconclusive

Screens deposited in PubChem BioAssay by National Center for Advancing Translational Sciences (NCATS).
